For 36 molecules, inhibition results are on record in ChEMBL document CHEMBL3433997, “St. Jude Leishmania screening dataset” (2016).

What all share (type): functional
The target in assay [1] is Solute carrier family 2, facilitated glucose transporter member 1 (Homo sapiens) (UniProt P11166). The assay can be described thus: ST_JUDE_LEISH: Cytotoxicity at 2uM final concentration against transgenic Leishmania Mexicana promastigotes LmGLUT1 that are glucose transport deficient and complemented with the human glucose transporter GLUT1. Activity is measured by DNA content using SYBR green in vitro.
Solute carrier family 2, facilitated glucose transporter member 1 (Homo sapiens), sequence (P11166 whole entry): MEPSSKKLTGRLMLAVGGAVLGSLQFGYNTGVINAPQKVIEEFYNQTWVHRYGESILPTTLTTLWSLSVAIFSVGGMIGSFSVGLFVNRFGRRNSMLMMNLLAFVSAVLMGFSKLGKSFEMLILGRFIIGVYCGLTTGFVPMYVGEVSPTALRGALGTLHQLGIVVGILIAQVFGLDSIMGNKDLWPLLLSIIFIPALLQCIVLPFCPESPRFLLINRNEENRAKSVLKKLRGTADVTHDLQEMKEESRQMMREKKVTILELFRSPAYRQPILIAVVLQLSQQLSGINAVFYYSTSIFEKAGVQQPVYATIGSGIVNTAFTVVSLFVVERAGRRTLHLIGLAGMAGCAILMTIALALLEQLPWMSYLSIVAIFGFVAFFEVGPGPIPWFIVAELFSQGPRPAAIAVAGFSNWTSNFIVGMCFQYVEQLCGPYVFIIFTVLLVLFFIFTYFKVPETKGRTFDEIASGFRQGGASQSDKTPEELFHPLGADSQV

In assay [2] the target is Hexose transporter 1 (Plasmodium falciparum) (UniProt O97467). The assay can be described thus: ST_JUDE_LEISH: Cytotoxicity at 2uM final concentration against transgenic Leishmania Mexicana promastigotes LmPfHT that are glucose transport deficient and complemented with the Plasmodium falciparum hexose transporter. Activity is measured by DNA content using SYBR green in vitro.

Assay [3] has as its target Glucose transporter (Leishmania mexicana) (UniProt O61059). The assay can be described thus: ST_JUDE_LEISH: Cytotoxicity at 2uM final concentration against transgenic Leishmania Mexicana promastigotes LmGT2 that are glucose transport deficient and complemented with the L. Mexicana glucose transporter 2. Activity is measured by DNA content using SYBR green in vitro.

SMILES strings stand for the structures.

Turning to `c1cncc(Oc2ccc(Nc3ccnc4cc(-c5cccc(CN6CCOCC6)c5)ccc34)cc2)c1`, the inhibition was -1.93% in assay [1], -1.33% in assay [2] and -1.76% in assay [3].

Take `COc1ccc(-c2ccc(CNC(=O)c3ccc(Cl)cc3)c(F)c2)cc1CN1CCCN(C)CC1`: the inhibition in assay [1] amounted to 3.27%; in assay [2] it was 0.3%; in assay [3] it was 1.71%.

For `COc1ccc(N2C(=O)C3C(C2=O)C2(C)c4ccccc4C3(C)c3ccccc32)c([N+](=O)[O-])c1` (stereo not drawn), the inhibition in assay [1] was determined as 9.9%; in assay [2] it was 8.14%; in assay [3], 9.94%.

For the molecule `Clc1ccc(-c2csc3ncnc(Cl)c23)cc1`, the inhibition in assay [1] came to 4.6%; in assay [2], 0.54%; in assay [3], 4.02%.

Turning to `N#Cc1ccc2c(c1)CCN(CCC1CCC(NC(=O)/C=C/c3cc(Br)cs3)CC1)CC2` (stereo not drawn), the inhibition was 5.26% in assay [1], 2.93% in assay [2] and -0.56% in assay [3].

As to `CC(=O)NCCNc1cc(N2CCc3ncnc(Nc4ccc(OCc5c(F)cccc5F)c(Cl)c4)c3C2)ncn1`, the inhibition in assay [1] turned out to be 0.69%; in assay [2], 1.6%; in assay [3] it was 1.84%.

As to `CC(=O)N1CCC(C(=O)Nc2ccc(-c3cccc(-c4nc5cccc(C)c5[nH]4)c3)cc2)CC1`, the inhibition in assay [1] amounted to 2.37%; in assay [2], 0.21%; in assay [3] it was 0.44%.

For the molecule `Cc1cccc2nc(-c3cccc(-c4cccc(C(=O)NCCN5CCCC5)c4)c3)[nH]c12`, the inhibition in assay [1] is 1.04%; in assay [2], 1.28%; in assay [3], -0.38%.

For `C=CCc1ccc(C2CCN(CCCCNC(=O)c3ccc(NC(=O)c4ccc(Cl)cc4)cc3)CC2)cc1`, the inhibition is 0.91% in assay [1], 0.58% in assay [2] and 0.46% in assay [3].

In the case of `CC(CCCC(=O)Nc1ccc(CC(C)NCCc2cccc(Cl)c2)cc1)NCCc1cccc(Cl)c1` (stereo not drawn), the inhibition in assay [1] amounted to 2.68%; in assay [2], 0.02%; in assay [3] it was 1.32%.

On to `CCOC(=O)N1CCN(CCCNc2c3ccc(Cl)cc3nc3ccc(OC)cc23)CC1`, for which the inhibition in assay [1] stood at 4.11%; in assay [2], 3.33%; in assay [3], 1.42%.

With `O=S(=O)(c1cc2ccccc2s1)N(CCC(O)(C(F)(F)F)C(F)(F)F)Cc1cccc(O)c1`, the figures for the inhibition in assay [1], in assay [2] and in assay [3] were -0.29%, -1.09% and 1.75%, respectively.

On to `OC(CNCCc1ccccc1)Cn1c2ccc(Cl)cc2c2cc(Cl)ccc21` (stereo not drawn), for which the inhibition in assay [1] was -1.53%; in assay [2] it was -1.78%; in assay [3], -2.27%.

Take `CC[C@H](C)CNC(=O)c1cncc(-c2ccc(CNC3CCCC3)cc2)c1`: the inhibition in assay [1] is 2.12%; in assay [2], 1.43%; in assay [3] it was 1.7%.

Regarding `N#Cc1ccc(CN2CCC(Oc3ccc(NC(=O)c4cccs4)cc3)CC2)cc1`, the inhibition in assay [1] is -0.02%; in assay [2], 1.99%; in assay [3] it was 4.28%.

`CCCCCCCN1CC[C@@H](CCCc2ccnc3ccc(OCCCCN/C(N)=N/O)cc23)[C@@H](CC)C1`: the results for the inhibition in assay [1], in assay [2] and in assay [3] were 4.19%, 2.68% and 2.04%, respectively.

For `Clc1ccc2c(NCc3ccccn3)ccnc2c1`, the inhibition in assay [1] was found to be 9.87%; in assay [2], 10.9%; in assay [3], 4.77%.

As for `O=C(c1ccc(O)c(-c2cc(Cl)cc(Cl)c2)c1)N1CCCC1`, the inhibition in assay [1] was 1.89%; in assay [2] it was 0.9%; in assay [3] it was -0.96%.

`O=C(Nc1ccc(C(=O)Oc2ccc(-c3ccccc3)cc2)cc1)N[C@@H](Cc1ccc(O)cc1)C(=O)NC1CCN(Cc2ccc(O)cc2)C1` (stereo partly drawn): the inhibition in assay [1] was 2.56%; in assay [2], 2.9%; in assay [3], 4.33%.

On to `CC(=O)Oc1ccc(C(=O)Oc2ccccc2C#CC#N)cc1OC(C)=O`, for which the inhibition in assay [1] was -2.02%; in assay [2], 0.93%; in assay [3], -1.3%.

On to `CNC(=O)c1cnc(Nc2ccc(OCC(O)CN(C)C)cc2)nc1Nc1cccc(OC)c1` (stereo not drawn), for which the inhibition in assay [1] was 3.9%; in assay [2], -2.08%; in assay [3], 4.47%.

Take `c1ccc2c(CNc3nc(NCC4CCCCC4)nc4[nH]cnc34)cccc2c1`: the inhibition was 4.27% in assay [1], 5.29% in assay [2] and 2.36% in assay [3].

As for `Cc1cccc2nc(-c3ccc(-c4ccc(CNCc5ccccc5)cc4)s3)[nH]c12`, the inhibition in assay [1] is 8.05%; in assay [2], 4.44%; in assay [3] it was 3.06%.

Turning to `Clc1ccc(CNC2CCN(CC3CCCCC3)CC2)cc1`, the results for the inhibition in assay [1], in assay [2] and in assay [3] were 5.87%, 11.2% and 10.2%, respectively.

In the case of `Cc1ccc2c(=NN=Cc3cccc(F)c3)cc(C)[nH]c2c1`, the figures for the inhibition in assay [1], in assay [2] and in assay [3] were 7.16%, 7.52% and 6.18%, respectively.

For `O=C(Nc1ccc(F)c(Cl)c1)c1cc([N+](=O)[O-])cc2cn[nH]c12`, the inhibition in assay [1] was -0.64%; in assay [2], -0.66%; in assay [3] it was -2.22%.

On to `CCCCOc1cc(CNCCCCCCNCc2cc(OCCCC)cc3ccccc23)c2ccccc2c1`, for which the inhibition is 4.98% in assay [1], 0.76% in assay [2] and -2.17% in assay [3].

Consider `C[C@H](N[C@H]1CCCc2c1[nH]c1ccc(Br)cc21)c1ccccc1`, for which the values for the inhibition in assay [1], in assay [2] and in assay [3] were 2.46%, 0.78% and 0.74%, respectively.

For the molecule `N#CC(c1cccc(Cl)c1)c1ccc2c(C(F)(F)F)cc(C(F)(F)F)nc2n1` (stereo not drawn), the values for the inhibition in assay [1], in assay [2] and in assay [3] were 9.02%, 7.47% and 6.02%, respectively.

As for `COCCNCc1ncsc1-c1ccc2c(Nc3ccc(Oc4ccccc4)cc3)ccnc2c1`, the inhibition in assay [1] worked out at 0.02%; in assay [2], 1.15%; in assay [3], 2.26%.

Take `CCC1CN(CCCn2c3ccccc3c3ccccc32)C(CC)CN1` (stereo not drawn): the figures for the inhibition in assay [1], in assay [2] and in assay [3] were -0.46%, -0.59% and -0.18%, respectively.

In the case of `COc1cc(C(=O)N2N=C(c3c(-c4ccccc4)c4cc(Br)ccc4[nH]c3=O)CC2c2cccc([N+](=O)[O-])c2)cc(OC)c1OC` (stereo not drawn), the inhibition is 3.48% in assay [1], 3.48% in assay [2] and 3.79% in assay [3].

As to `CC(=O)Nc1ccc(C(=O)Nc2cccc(-c3cccc(-c4nc5cccc(C)c5[nH]4)c3)c2)cn1`, the values for the inhibition in assay [1], in assay [2] and in assay [3] were 4.29%, 3.64% and 1.41%, respectively.

In the case of `O=C(Nc1cccc(N2CCC(NCCCc3ccncc3)CC2)c1)c1cccc(C(F)(F)F)c1`, the inhibition in assay [1] was 3.33%; in assay [2], 5.68%; in assay [3], 4.83%.

As for `Cc1nc(C)c(CC(=O)Nc2ccc(-c3ccc(-c4nc5cc(C(F)(F)F)ccc5[nH]4)s3)cc2)s1`, the inhibition was 2.35% in assay [1], 2.1% in assay [2] and -0.02% in assay [3].

On to `CCCCCCN(CCCCCC)CC(O)c1cc(-c2ccc(Cl)cc2)nc2c(C)cc(C)cc12` (stereo not drawn), for which the inhibition turned out to be 8.61% in assay [1], 6.85% in assay [2] and 8.75% in assay [3].
